Assay results as given in paper PMC7862700, “An all-to-all approach to the identification of sequence-specific readers for epigenetic DNA modifications on cytosine”.

Legend:
Test in all cases: DAPPL (digital affinity profiling via proximity ligation, sequencing); 10 mM Tris-HCl pH 7.5, 50 mM NaCl, 1 mM DTT, 4% glycerol, room temperature, 30 min; GST-TFs on glutathione beads, 16-mer random dsDNA library, 0.1% formaldehyde crosslink after washing; high values mean tight binding
FLI1 = target: T1, FLI1 (Homo sapiens, UniProt Q01543 1-452); conditions: protein: recombinant; tags: N-terminal GST; dsDNA, one strand shown
T1 sequence: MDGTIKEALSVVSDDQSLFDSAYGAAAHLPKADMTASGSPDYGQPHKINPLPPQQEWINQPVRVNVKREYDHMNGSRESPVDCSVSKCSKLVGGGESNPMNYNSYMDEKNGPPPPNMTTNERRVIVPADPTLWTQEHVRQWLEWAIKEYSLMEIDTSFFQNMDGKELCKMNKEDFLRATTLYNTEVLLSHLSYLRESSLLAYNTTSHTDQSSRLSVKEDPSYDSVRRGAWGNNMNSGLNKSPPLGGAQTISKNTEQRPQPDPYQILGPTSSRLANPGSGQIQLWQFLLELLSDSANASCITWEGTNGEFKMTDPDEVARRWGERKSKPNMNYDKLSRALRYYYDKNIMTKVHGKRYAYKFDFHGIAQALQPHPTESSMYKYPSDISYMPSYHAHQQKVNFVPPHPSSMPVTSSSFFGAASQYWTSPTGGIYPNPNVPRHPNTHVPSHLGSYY
Summary of the method: (§1)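 After expression in yeast as GST fusions, human transcription factors were bound to glutathione beads, DNA-barcoded and mixed with a tag-only sample. The pools were incubated with 200 nmole of a 16-mer random double-stranded DNA library in Tris/NaCl/DTT/glycerol buffer (30 min, room temperature), washed and crosslinked with 0.1% formaldehyde. Proximity ligation with BsaI/T4 ligase ran for 1 h at 37 °C, before PCR amplification and sequencing on an Illumina NextSeq500. Binding signal is a hexamer's read frequency for a factor divided by its frequency for the tag-only sample.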

ELK1 = target: T2, ELK1 (Homo sapiens, UniProt P19419 1-428); conditions: protein: recombinant; tags: N-terminal GST; dsDNA, one strand shown
T2 sequence: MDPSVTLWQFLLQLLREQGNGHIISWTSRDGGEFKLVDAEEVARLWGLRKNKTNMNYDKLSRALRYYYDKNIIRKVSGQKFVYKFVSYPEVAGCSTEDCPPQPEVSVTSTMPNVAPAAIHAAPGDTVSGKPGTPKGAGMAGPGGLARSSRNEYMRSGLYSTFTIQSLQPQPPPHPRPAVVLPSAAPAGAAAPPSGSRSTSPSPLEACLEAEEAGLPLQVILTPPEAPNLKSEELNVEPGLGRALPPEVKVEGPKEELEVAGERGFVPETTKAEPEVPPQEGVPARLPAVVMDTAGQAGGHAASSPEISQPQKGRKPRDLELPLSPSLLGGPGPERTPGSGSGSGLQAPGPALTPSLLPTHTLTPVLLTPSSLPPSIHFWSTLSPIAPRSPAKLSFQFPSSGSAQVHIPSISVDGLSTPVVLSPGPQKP
Summary of the method: as §1

GABPA = target: T3, GABPA (Homo sapiens, UniProt Q06546 1-454); conditions: protein: recombinant; tags: N-terminal GST; dsDNA, one strand shown
T3 sequence: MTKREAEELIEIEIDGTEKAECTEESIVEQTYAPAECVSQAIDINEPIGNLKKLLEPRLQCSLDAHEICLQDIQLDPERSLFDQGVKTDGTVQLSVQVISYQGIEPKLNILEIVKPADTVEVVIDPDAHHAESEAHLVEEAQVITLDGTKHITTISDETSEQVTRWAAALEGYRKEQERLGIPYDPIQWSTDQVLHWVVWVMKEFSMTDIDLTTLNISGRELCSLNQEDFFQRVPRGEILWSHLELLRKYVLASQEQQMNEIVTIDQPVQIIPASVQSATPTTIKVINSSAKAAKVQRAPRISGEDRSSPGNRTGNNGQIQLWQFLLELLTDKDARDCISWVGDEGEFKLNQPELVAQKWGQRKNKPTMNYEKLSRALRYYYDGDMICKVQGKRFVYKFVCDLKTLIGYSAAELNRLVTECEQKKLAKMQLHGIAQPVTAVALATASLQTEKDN
Summary of the method: as §1

ELF1 = ELF1 (Homo sapiens, UniProt P32519 1-619); conditions: protein: recombinant; tags: N-terminal GST; dsDNA, one strand shown
Summary of the method: as §1

EHF = target: T4, EHF (Homo sapiens, UniProt Q9NZC4 1-300); conditions: protein: recombinant; tags: N-terminal GST; dsDNA, one strand shown
T4 sequence: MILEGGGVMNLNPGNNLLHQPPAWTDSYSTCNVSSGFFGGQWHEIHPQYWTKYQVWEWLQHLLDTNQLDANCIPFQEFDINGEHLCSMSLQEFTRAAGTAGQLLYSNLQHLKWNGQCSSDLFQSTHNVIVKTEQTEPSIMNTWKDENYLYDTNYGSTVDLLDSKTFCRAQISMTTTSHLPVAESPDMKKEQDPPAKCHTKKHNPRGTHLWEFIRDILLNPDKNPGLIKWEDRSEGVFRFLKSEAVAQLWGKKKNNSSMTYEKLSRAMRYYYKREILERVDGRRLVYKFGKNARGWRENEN
Summary of the method: as §1

ELK3 = target: T5, ELK3 (Homo sapiens, UniProt P41970 1-407); conditions: protein: recombinant; tags: N-terminal GST; dsDNA, one strand shown
T5 sequence: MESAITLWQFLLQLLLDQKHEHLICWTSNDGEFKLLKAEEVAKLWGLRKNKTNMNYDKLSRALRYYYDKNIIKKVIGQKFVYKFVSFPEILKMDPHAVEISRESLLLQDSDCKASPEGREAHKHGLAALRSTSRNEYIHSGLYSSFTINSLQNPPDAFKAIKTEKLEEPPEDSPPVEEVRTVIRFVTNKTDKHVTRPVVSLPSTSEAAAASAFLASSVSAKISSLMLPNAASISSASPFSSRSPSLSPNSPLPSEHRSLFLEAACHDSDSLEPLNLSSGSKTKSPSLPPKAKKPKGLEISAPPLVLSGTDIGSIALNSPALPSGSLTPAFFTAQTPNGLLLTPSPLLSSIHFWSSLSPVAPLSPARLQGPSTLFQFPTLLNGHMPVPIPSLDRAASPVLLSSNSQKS
Summary of the method: as §1

ETV5 = ETV5 (Homo sapiens, UniProt P41161 1-510); conditions: protein: recombinant; tags: N-terminal GST; dsDNA, one strand shown
Summary of the method: as §1

HSF1 = HSF1 (Homo sapiens, UniProt Q00613 1-529); conditions: protein: recombinant; tags: N-terminal GST; chain copies: 3; dsDNA, one strand shown
Summary of the method: as §1

SPIC = target: T6, SPIC (Homo sapiens, UniProt Q8N5J4 1-248); conditions: protein: recombinant; tags: N-terminal GST; dsDNA, one strand shown
T6 sequence: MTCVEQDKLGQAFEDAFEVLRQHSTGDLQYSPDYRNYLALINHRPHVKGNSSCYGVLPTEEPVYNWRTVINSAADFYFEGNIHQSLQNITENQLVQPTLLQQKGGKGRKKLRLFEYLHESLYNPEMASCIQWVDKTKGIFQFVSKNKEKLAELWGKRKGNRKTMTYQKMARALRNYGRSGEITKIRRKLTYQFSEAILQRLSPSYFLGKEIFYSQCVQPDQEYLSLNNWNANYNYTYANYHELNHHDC
Summary of the method: as §1

ELF4 = ELF4 (Homo sapiens, UniProt Q99607 1-663); conditions: protein: recombinant; tags: N-terminal GST; dsDNA, one strand shown
Summary of the method: as §1

ELK4 = target: T7, ELK4 (Homo sapiens, UniProt P28324-2 1-405); conditions: protein: recombinant; tags: N-terminal GST; dsDNA, one strand shown
T7 sequence: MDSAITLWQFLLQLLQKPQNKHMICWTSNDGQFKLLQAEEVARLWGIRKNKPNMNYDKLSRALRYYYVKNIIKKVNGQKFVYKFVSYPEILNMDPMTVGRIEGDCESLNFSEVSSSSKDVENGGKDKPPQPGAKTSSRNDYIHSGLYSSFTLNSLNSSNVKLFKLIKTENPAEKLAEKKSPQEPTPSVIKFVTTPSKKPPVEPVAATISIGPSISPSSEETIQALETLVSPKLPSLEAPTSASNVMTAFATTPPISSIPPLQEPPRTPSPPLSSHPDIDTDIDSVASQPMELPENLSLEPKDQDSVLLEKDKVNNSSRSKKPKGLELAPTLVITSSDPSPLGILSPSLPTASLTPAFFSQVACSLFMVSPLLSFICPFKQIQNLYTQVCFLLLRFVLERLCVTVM
Summary of the method: as §1

ELF3 = target: T8, ELF3 (Homo sapiens, UniProt P78545 1-371); conditions: protein: recombinant; tags: N-terminal GST; dsDNA, one strand shown
T8 sequence: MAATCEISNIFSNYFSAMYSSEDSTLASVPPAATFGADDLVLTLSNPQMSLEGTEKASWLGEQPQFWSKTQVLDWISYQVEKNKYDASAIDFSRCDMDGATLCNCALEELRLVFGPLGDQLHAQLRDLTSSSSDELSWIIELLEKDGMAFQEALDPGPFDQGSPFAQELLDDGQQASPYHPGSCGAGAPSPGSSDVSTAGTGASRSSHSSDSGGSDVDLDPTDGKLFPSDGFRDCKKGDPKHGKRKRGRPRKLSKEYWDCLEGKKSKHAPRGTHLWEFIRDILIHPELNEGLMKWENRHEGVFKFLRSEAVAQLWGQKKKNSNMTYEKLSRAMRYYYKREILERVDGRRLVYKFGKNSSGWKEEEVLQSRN
Summary of the method: as §1

CRX = CRX (Homo sapiens, UniProt O43186 1-299); conditions: protein: recombinant; tags: N-terminal GST; dsDNA, one strand shown
Summary of the method: as §1

ETV1 = ETV1 (Homo sapiens, UniProt P50549 1-477); conditions: protein: recombinant; tags: N-terminal GST; dsDNA, one strand shown
Summary of the method: as §1

ERG = target: T9, ERG (Homo sapiens, UniProt P11308 1-479); conditions: protein: recombinant; tags: N-terminal GST; dsDNA, one strand shown
T9 sequence: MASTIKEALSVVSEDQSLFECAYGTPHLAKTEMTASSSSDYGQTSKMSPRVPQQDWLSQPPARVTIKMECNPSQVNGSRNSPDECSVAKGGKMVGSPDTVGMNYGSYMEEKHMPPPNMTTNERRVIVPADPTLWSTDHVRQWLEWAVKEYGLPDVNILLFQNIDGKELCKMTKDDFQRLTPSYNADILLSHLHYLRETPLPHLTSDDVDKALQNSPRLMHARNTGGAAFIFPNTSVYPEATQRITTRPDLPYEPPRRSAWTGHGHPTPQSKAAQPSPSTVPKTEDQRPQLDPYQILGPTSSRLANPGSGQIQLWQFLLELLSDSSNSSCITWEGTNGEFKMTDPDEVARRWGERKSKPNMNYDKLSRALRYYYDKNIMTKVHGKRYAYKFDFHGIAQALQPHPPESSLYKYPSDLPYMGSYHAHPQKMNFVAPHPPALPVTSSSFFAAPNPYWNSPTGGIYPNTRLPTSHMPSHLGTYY
Summary of the method: as §1

SPI1 = SPI1 (Homo sapiens, UniProt P17947 1-270); conditions: protein: recombinant; tags: N-terminal GST; dsDNA, one strand shown
Summary of the method: as §1

SPIB = SPIB (Homo sapiens, UniProt Q01892 1-262); conditions: protein: recombinant; tags: N-terminal GST; dsDNA, one strand shown
Summary of the method: as §1

ETV2 = target: T10, ETV2 (Homo sapiens, UniProt O00321 1-342); conditions: protein: recombinant; tags: N-terminal GST; dsDNA, one strand shown
T10 sequence: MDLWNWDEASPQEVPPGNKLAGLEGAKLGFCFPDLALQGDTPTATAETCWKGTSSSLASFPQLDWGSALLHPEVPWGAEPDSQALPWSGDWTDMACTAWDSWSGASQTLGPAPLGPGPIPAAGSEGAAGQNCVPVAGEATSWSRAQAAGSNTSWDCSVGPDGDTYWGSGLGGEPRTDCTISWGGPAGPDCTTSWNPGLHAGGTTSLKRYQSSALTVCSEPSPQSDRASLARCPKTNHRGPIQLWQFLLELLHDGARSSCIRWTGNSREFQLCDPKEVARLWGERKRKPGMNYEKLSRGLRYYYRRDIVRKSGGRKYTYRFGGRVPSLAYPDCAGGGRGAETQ
Summary of the method: as §1

Sequence of ELF4 (Q99607 whole entry): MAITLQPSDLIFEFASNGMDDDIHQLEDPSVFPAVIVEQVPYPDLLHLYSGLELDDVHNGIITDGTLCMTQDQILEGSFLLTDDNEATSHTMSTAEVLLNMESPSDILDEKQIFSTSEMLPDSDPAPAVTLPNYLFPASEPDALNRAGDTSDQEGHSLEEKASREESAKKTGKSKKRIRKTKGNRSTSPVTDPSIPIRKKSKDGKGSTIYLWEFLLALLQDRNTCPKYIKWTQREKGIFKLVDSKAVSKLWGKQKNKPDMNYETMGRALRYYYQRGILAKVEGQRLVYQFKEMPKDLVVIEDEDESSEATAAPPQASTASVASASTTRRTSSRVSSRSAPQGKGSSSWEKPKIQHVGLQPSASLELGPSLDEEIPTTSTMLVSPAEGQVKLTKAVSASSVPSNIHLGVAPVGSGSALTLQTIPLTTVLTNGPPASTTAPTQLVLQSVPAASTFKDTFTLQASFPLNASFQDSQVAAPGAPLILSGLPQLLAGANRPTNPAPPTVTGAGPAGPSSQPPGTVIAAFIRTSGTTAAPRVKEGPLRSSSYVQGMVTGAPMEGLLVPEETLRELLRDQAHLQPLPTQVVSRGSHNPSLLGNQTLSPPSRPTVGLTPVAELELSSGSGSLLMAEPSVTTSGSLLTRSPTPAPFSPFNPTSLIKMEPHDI
Sequence of ETV5 (P41161 whole entry): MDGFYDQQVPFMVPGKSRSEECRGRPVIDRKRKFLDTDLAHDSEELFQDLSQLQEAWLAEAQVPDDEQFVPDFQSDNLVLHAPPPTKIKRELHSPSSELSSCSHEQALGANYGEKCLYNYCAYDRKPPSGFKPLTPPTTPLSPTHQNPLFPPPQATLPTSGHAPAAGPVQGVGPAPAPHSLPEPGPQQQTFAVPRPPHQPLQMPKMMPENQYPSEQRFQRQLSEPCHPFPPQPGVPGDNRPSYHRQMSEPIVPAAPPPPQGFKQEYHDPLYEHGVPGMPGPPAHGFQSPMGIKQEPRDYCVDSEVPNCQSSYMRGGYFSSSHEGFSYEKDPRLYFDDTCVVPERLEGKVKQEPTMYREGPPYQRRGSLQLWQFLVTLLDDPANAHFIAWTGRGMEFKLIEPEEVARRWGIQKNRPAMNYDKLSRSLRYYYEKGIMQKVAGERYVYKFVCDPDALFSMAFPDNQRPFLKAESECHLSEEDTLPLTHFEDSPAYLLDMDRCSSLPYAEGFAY
Sequence of CRX (O43186 whole entry): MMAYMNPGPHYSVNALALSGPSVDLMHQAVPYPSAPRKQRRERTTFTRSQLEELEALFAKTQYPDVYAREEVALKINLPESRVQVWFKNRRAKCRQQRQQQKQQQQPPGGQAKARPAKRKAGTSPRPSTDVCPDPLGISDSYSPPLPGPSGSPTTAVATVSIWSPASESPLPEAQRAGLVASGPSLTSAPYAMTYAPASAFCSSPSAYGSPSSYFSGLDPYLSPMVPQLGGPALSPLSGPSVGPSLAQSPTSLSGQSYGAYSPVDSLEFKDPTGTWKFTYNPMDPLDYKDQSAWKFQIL
Sequence of HSF1 (Q00613 whole entry): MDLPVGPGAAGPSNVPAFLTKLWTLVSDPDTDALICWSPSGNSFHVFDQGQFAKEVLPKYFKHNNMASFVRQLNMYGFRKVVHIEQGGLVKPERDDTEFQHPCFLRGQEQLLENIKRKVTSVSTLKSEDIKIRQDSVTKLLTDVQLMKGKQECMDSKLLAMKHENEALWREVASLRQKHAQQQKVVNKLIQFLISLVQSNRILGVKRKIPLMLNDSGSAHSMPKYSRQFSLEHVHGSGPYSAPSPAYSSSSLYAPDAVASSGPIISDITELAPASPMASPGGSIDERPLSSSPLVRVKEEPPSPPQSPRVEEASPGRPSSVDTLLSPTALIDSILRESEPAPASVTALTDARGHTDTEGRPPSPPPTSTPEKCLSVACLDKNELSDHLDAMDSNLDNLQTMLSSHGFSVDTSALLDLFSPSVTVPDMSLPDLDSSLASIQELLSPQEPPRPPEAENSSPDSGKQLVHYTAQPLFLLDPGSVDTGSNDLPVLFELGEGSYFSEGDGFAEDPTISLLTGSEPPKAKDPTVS
Sequence of SPIB (Q01892 whole entry): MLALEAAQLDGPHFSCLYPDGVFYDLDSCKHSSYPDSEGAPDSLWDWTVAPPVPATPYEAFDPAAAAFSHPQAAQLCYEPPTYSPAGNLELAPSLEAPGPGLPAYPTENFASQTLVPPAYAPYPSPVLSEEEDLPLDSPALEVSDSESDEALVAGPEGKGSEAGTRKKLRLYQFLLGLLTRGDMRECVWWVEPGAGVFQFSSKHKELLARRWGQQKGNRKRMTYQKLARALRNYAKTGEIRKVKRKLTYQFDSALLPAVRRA
Sequence of ETV1 (P50549 whole entry): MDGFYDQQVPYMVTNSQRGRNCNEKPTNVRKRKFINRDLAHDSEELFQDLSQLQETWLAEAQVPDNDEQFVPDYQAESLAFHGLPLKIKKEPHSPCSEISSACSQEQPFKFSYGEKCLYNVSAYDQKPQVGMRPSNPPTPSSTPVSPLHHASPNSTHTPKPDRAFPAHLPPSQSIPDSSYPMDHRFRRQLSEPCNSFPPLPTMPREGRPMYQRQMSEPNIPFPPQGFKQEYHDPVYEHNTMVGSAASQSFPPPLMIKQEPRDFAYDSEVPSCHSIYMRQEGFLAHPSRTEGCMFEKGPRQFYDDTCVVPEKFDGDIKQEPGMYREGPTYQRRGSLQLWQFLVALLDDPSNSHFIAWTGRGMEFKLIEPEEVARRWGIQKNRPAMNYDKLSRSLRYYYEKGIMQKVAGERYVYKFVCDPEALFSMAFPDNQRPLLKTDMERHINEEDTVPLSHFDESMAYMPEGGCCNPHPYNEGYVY
Sequence of ELF1 (P32519 whole entry): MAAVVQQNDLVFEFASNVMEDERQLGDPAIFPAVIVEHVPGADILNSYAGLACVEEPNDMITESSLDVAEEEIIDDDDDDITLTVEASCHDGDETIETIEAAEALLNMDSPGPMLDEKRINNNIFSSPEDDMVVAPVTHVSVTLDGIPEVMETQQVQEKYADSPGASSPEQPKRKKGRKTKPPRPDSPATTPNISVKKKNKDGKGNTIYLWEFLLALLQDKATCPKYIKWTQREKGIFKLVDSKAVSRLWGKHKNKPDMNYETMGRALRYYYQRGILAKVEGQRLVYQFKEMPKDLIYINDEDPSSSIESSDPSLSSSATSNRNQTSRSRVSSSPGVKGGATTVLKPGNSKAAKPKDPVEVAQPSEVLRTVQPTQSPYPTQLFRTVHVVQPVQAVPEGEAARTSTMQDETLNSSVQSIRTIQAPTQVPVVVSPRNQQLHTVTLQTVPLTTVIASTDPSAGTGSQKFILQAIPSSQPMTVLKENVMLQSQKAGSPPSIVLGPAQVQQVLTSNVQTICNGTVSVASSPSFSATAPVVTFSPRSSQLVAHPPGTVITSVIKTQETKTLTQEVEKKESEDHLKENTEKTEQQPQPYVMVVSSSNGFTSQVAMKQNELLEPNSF

Sequence	binding signal (FLI1)	binding signal (ELK1)	binding signal (GABPA)	binding signal (ELF1)	binding signal (EHF)	binding signal (ELK3)	binding signal (ETV5)	binding signal (HSF1)	binding signal (SPIC)	binding signal (ELF4)	binding signal (ELK4)	binding signal (ELF3)	binding signal (CRX)	binding signal (ETV1)	binding signal (ERG)	binding signal (SPI1)	binding signal (SPIB)	binding signal (ETV2)
TCATGA	1.12 fold enrichment (6-mer frequency, TF over GST control)	1 fold enrichment (6-mer frequency, TF over GST control)	1.18 fold enrichment (6-mer frequency, TF over GST control)	1.03 fold enrichment (6-mer frequency, TF over GST control)	1.07 fold enrichment (6-mer frequency, TF over GST control)	1.05 fold enrichment (6-mer frequency, TF over GST control)	1.08 fold enrichment (6-mer frequency, TF over GST control)	1.06 fold enrichment (6-mer frequency, TF over GST control)	1.07 fold enrichment (6-mer frequency, TF over GST control)	1.06 fold enrichment (6-mer frequency, TF over GST control)	1.03 fold enrichment (6-mer frequency, TF over GST control)	1 fold enrichment (6-mer frequency, TF over GST control)	1.07 fold enrichment (6-mer frequency, TF over GST control)	1.14 fold enrichment (6-mer frequency, TF over GST control)				
GTTAAA	1.03 fold enrichment (6-mer frequency, TF over GST control)		1.01 fold enrichment (6-mer frequency, TF over GST control)			1.01 fold enrichment (6-mer frequency, TF over GST control)	1.02 fold enrichment (6-mer frequency, TF over GST control)	1.01 fold enrichment (6-mer frequency, TF over GST control)	1.17 fold enrichment (6-mer frequency, TF over GST control)	1.07 fold enrichment (6-mer frequency, TF over GST control)	1.04 fold enrichment (6-mer frequency, TF over GST control)	1.29 fold enrichment (6-mer frequency, TF over GST control)	1.27 fold enrichment (6-mer frequency, TF over GST control)		1.03 fold enrichment (6-mer frequency, TF over GST control)	1.08 fold enrichment (6-mer frequency, TF over GST control)	1.07 fold enrichment (6-mer frequency, TF over GST control)	1.11 fold enrichment (6-mer frequency, TF over GST control)
